hgDAF12 agonist: agonists of H. glycines DAF-12 nuclear receptor. activation, % at 6.8 µM. AID 687014. HEK293 GAL4-hgDAF12 UAS-luciferase reporter, agonist luminescence; normalized to butyrate control. hit rate 1.8% among 370,000;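 active means activation above a cutoff set at the mean of all screened compounds plus 3 SD, cut at about 10% in these data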
ssDAF-12 act: activators of S. stercoralis DAF-12 nuclear receptor. hit rate 1% among 370,000. HEK293 ssDAF-12/GRIP1 lit1-tk-luc reporter, luminescence; % of 3 µM dafachronic acid response. AID 652126. activation, % at 6.8 µM;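 active means activation above the mean over all tested compounds plus 3 SD, cut at about 0.9% in these data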
DAX1 inh-1: DAX1 (NR0B1) inhibition, primary screen | HEK293T StAR-luciferase reporter, SF-1/DAX-1 repression relief | inhibition, % at 6.8 µM | hit rate 1.1% among 370,000 | AID 652010;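 active means inhibition above the mean over all tested compounds plus 3 SD, cut at about 3.6% in these data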;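 further: higher inhibition means more luminescence from relief of DAX-1 repression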
hcDAF-12 act: activates DAF-12 receptor from parasite H. contortus; hit rate 1.4% among 370,000; activation, % at 6.8 µM; AID 652067; HEK293 hcDAF-12 lit1-tk-luc reporter, luminescence; 0% DMSO, 100% Δ7-dafachronic acid;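 active means activation above the mean of all tested compounds plus 3 SD, cut at about 5.5% in these data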
DAX1 inh-2: inhibitors of human orphan nuclear receptor DAX1 (NR0B1). hit rate 0.99% among 340,000. inhibition, % at 6.75 µM. AID 504766. P51843. HEK293 Gal4-DAX1 luciferase reporter, luminescence;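 active means inhibition above the mean over all tested compounds plus 3 SD, cut at about 4.2% in these data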;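 further: inhibition shows as a rise in luminescence from relieved DAX1 repression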
Target sequence (P51843 207-470 limits assumed): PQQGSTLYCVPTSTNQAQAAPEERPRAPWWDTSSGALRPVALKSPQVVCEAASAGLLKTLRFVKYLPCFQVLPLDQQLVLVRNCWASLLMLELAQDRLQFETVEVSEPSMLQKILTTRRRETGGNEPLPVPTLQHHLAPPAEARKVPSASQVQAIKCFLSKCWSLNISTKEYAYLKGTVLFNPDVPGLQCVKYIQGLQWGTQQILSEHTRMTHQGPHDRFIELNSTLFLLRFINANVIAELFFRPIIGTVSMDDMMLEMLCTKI
A number is an active result; . = inactive; / = no result shown. In the library only some 4.1% were active in any assay of this set; here they are far more common.

SMILES	hgDAF12 agonist	ssDAF-12 act	DAX1 inh-1	hcDAF-12 act	DAX1 inh-2
CC(=O)N1CCc2cc(S(=O)(=O)NC3CCN(C(=O)OCc4ccccc4)CC3)ccc21	.	.	.	.	/
CC(=O)Nc1cccc(-c2cc(C)c3cc4c(cc3n2)OCO4)c1	.	.	.	5.6	.
COc1ccc(-c2nc(SC(C)C(=O)NC3CC3)n[nH]2)cc1 (stereo unspecified)	.	.	.	.	4.5
O=C(CCc1ccccc1-c1ccccc1CCNC(=O)c1ccccc1)NCc1ccccc1	.	.	.	.	/
CC(C)N(Cc1nc(-c2ccc3c(c2)OCO3)no1)Cc1nccn1C	.	.	.	.	.
COC(=O)c1cn(-c2ccc3c(c2)[C@@]2(CC(=O)N(C)C2c2ccccc2)C(=O)N3CC(C)C)nn1 (stereo partly specified)	.	.	.	.	/
Cc1c(C(=O)NCC2CCCO2)oc2ccc(Br)cc12 (stereo unspecified)	.	.	3.8	.	.
Cc1c(-c2cc(Br)ccc2O)nc2cc3c(cc2c1C)OCO3	.	.	.	.	4.3
Nc1ccc(Cc2ccc([N+](=O)[O-])cc2)cc1	.	.	.	.	5.2
C#CCSc1nnc(-c2cccc3ccccc23)o1	.	1.7	.	.	.
C[C@@H]1ON(C)[C@H]2C[C@H]3c4[nH]c5c(-c6ccccc6)cccc5c4CCN3C(=O)[C@@H]12	.	.	.	.	/
Cc1ccc(NC(=O)c2ccc([N+](=O)[O-])cc2Cl)nc1	11	.	.	.	.
CO[C@H]([C@H](C)/C=C/N(C)C=O)[C@@H](C)C(=O)CC[C@H](C)[C@H](O)[C@H](C)[C@H]1OC(=O)/C=C/C(C)=C/C[C@H](O)C[C@@H]2C=CC[C@@H](C[C@H](OC)[C@@H](CO)[C@@H](OC)C[C@@H](OC)[C@@H]1C)O2	.	.	/	.	/
Clc1ccc2nc(-c3cccc(Br)c3)c(Cc3ccccc3)n2c1	.	.	.	.	/
CC1(C)CC(=O)c2cnc(N3CCc4ccccc43)nc2C1	.	.	.	6.4	.
Nc1ccccc1C(=O)NNc1c2ccccc2nc2ccccc12	.	.	.	6.4	.
CCc1ccc(N2CN=c3s/c(=C\c4ccccc4)c(=O)n3C2)cc1	.	.	.	.	5.3
COc1ccc(C2CC(c3cccs3)=NN2C(=O)CN2CCCCC2)cc1 (stereo unspecified)	.	3.1	.	.	/
COCCNC(=S)N(C)[C@H]1C[C@H]2c3[nH]c4c(-c5cccc(C)c5)cccc4c3CCN2C[C@H]1[C@H](C)O	.	.	.	.	/
Cc1cccc(/C=C/c2ccccc2)n1	10.8	.	.	.	/
O=c1/c(=C/c2ccccn2)sc2nc3ccccc3n12	.	1.3	.	.	.
CCn1ncc(CNC(=O)C2(C)CC2(Cl)Cl)c1C (stereo unspecified)	.	.	.	.	.
COc1ccc(-c2nnn(CC(=O)N3CCN(c4ccc(F)cc4)CC3)n2)cc1	.	.	.	.	5.3
Cc1cccc(-n2ncc3c(NCc4cccs4)ncnc32)c1	.	1.2	.	.	.
CS(=O)(=O)c1ccc2nc(NC(=O)c3ccccc3)sc2c1	11	.	.	.	.
SMILES	hgDAF12 agonist	ssDAF-12 act	DAX1 inh-1	hcDAF-12 act	DAX1 inh-2
CCCCN(C(C)=O)c1ccc2c(c1)C1CC2CCN1C(=O)OCc1ccccc1 (stereo unspecified)	.	.	.	.	.
O=C(O)c1cc2c(cn1)[nH]c1ccccc12	.	.	.	6.3	.
CCCC(=O)NC(=S)Nc1sc2c(c1C(N)=O)CCC2	.	.	.	.	.
Cc1ccc(S(=O)(=O)CCC(=O)Nc2cccc([N+](=O)[O-])c2)cc1	.	.	.	.	7.3
CC1CCc2nn(CC(=O)NCCCN3CCCCC3)cc2C1 (stereo unspecified)	.	.	.	.	.
Cc1nc2ccc(C(=O)Nc3ccccc3Cl)cc2s1	10.7	.	.	.	.
COC(=O)[C@H](CC(C)C)N1Cc2nnn(Cc3ccccc3)c2-c2ccccc2S1(=O)=O	.	.	.	.	/
COc1ccc(S[C@]2(C(=O)N3CCOCC3)CC(=O)N(S(=O)(=O)c3ccc(F)cc3)[C@@H]2c2ccc(OC)cc2)cc1	.	.	.	.	/
CN1c2ccccc2C(=O)NC1c1ccc(Cl)cc1 (stereo unspecified)	.	.	.	.	.
COc1cccc(C(=O)/C=C/Nc2cccc(O)c2)c1	/	/	/	/	.
CN(C)c1ccc(NC(=O)NC2CCCCN(Cc3cccc(Cl)c3)C2=O)cc1 (stereo unspecified)	.	.	.	.	/
Cn1cccc1C(=O)NCc1ccc(Cl)cc1	.	.	.	.	.
